Test results published in PubChem BioAssay (NCATS).
Results filed as inconclusive are left out. Values without a mark were called inactive. Active and inactive are the calls of the source. Calls follow the shape of the dose curve; as a rule, active = well fitted inhibition curve with a large enough effect; inconclusive = small, poorly fitted or top-dose-only effect; inactive = flat fitted curve, though single readings scatter.

Molecular target: Lysine-specific demethylase 5B (Homo sapiens) (UniProt Q9UGL1)
Assay: Optimization screen for KDM5B Histone Demethylases FDH coupled qHTS against the LOPAC library (AID 1347166); also: 0% is about no effect
Conditions: KDM5B demethylation, FDH-coupled NADH fluorescence (FDH is formaldehyde dehydrogenase); at 57.5 µM (top of the series)
Excerpt: Assay Submitter (PI): Qin Yan, Ph.D. (Yale University) and Xiaodong Cheng, Ph.D. (MD Anderson)
This project was funded as part of the NCI NEXT Program and Chemical Biology Consortium (CBC)
The histone demethylases, KDM5A and KDM5B catalyze the demethylation of lysine 4 on histone H3 (H3K4me3/2). They
are overexpressed in a variety of cancers and have been implicated in cancer cell growth, metastasis, drug resistance, and tumor growth. KDM5A is amplified and overexpressed in breast and gastric cancer; and is translocated in leukemia. While KDM5B is highly expressed in human mammary tumors and breast cancer cell lines, but not in normal adult breast tissue. Moreover, knockdown of KDM5B leads to upregulation of tumor suppressor genes, including BRCA1. The goal of this project is to employ qHTS to identify selective small molecule inhibitors of KDM5A/B demethylase activity to better understand the role of KDM5 in cancer and to develop novel therapies.
We employed an FDH-coupled assay previously reported by Sakurai et al. to monitor in vitro KDM5 demethylase activity. Compounds showing dose response inhibition are re-acquired, validated, and tested for non-specific interference with the formaldehyde dehydrogenase (FDH) counterscreen. True inhibitors are validated using an AlphaLisa secondary screen, which employs an H3K4(me2-1)-specific antibody to monitor demethylation of a biotin-tagged H3K4(me3) peptide substrate. Inhibitors are profiled against KDM4A and KDM6A AlphaLisa counterscreens to determine level of demethylase specificity; and against the TruHits counterscreen to eliminate non-specific inhibitory activity on the AlphaLISA detection method. Selective inhibitors identified from the primary and secondary screening are tested in cells using immunofluorescence to monitor global H3K4 tri-methylation as a measure of KDM5A/B inhibition. This assay is run against the NCGC Lopac collection of about 1,200 compounds to evaluate its amenability to quantitative High Throughput Screening (qHTS) platform.
Early Translation Branch (ETB)
National Center for Advancing Translational Sciences (NCATS), Rockville, MD
National Institute of Health (NIH), Bethesda, Maryland
[1] Sakurai, M et al. A miniaturized screen for inhibitors of Jumonji histone demethylases. Mol Biosyst. 2010 Feb;6(2):357-64. doi: 10.1039/b912993f. Epub 2009 Oct 8.
1536-well Black, solid bottom, medium binding assay plate is purchased from Greiner Bio-one. The enzymes (KDM5B) and substrate (H3K4me3/2) are provided by the principal investigators. The buffer for this assay is composed of 50mM HEPES at pH 7.5 with 0.01% Tween-20.
FDH coupled qHTS protocol:
Three microliter enzyme mix (buffer + 200nM KDM5BDeltaAP final concentration) is dispensed into the assay plate using the BioRAPTR Flying Reagent Dispenser (FRD; Beckton-Dickenson). Compound (at various final concentration) and control solution is pin transferred to the assay plate using the Kalypsys 1536-pin tool apparatus. The assay plate is incubated for 10 min at room temperature followed by addition of 1uL substrate mix (buffer + 100uM ascorbic acid, 50uM ferrous ammonium sulfate, 12.5uM H3K4Me3, 25uM a-ketoglutarate, 0.25 mM NAD+, 0.25 U/mL formaldehyde dehydrogenase using the FRD yielding a total reaction volume of 4 uL. Initial fluorescence (Read1) is detected using the PerkinElmer ViewLux plate reader equipped with 340 nm excitation and 450 nm emission filters. The final fluorescence (Read2) signal is obtained after 30 min of room temperature incubation. Delta RFU is calculated (Read2 - Read1) and is used to generated dose response curves

Sequence of Lysine-specific demethylase 5B (Homo sapiens) (Q9UGL1 whole entry, looked up): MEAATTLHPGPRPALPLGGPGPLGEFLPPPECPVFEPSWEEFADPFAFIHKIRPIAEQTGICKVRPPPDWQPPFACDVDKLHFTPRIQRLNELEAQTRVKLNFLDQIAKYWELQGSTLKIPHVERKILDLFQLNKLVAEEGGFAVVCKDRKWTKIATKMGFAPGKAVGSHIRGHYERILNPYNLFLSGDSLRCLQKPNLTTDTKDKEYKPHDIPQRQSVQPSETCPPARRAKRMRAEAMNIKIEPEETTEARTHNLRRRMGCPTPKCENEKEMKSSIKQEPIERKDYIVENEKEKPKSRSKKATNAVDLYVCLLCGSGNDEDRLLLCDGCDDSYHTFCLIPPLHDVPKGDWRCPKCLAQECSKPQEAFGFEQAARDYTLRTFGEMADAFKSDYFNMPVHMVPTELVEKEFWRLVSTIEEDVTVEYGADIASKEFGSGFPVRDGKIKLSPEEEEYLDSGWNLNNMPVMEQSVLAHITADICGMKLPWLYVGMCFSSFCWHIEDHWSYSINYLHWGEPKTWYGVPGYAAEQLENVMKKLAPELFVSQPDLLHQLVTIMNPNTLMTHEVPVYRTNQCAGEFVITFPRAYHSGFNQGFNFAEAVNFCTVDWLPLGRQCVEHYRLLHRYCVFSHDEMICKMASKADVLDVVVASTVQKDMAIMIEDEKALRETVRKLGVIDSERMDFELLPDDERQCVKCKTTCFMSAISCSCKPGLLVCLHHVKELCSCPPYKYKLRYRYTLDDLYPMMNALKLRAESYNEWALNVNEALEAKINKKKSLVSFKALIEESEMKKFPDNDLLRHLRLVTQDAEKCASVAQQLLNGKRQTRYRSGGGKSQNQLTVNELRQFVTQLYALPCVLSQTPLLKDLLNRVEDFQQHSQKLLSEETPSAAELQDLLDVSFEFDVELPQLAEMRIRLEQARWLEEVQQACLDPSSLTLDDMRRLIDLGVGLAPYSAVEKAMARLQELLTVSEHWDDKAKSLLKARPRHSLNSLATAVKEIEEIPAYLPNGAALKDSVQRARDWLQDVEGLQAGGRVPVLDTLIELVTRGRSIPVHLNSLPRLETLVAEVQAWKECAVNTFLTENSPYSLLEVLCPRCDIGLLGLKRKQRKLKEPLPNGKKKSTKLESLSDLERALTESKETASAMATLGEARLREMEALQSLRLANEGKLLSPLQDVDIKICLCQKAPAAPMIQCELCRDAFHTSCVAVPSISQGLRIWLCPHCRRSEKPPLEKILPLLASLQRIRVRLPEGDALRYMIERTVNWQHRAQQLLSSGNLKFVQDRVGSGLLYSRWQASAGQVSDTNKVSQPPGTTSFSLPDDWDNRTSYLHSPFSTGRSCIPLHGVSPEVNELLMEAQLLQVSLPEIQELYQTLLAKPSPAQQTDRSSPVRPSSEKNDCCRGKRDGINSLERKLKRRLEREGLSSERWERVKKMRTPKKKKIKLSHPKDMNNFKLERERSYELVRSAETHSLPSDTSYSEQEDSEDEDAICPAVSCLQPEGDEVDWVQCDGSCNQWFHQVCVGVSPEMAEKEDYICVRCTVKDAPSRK

| SMILES | activity, negative = inhibition |
| --- | --- |
| c1ccc(CN2CCC3(CCCc4ccccc43)CC2)cc1 | -0.246% |
| Cn1c(=O)c2[nH]c(-c3ccc(S(=O)(=O)O)cc3)nc2n(C)c1=O | 39.3% |
| Cn1c(=O)c2c(nc(/C=C/c3cccc(Cl)c3)n2C)n(C)c1=O | -517% (active) |
| Nc1ccc(N2C(=O)c3ccccc3C2=O)c(Cl)c1 | -4.03% |
| Clc1nccc2c1ccc1ccccc12 | 2.06% |
| CC(C)(C)c1ccc(/C=C/C(=O)Nc2ccc3c(c2)OCCO3)cc1 | -12.1% |
| CC(=O)NNC(=O)N1Cc2ccccc2Oc2ccc(Cl)cc21 | -5.14% |
| CCCn1c(=O)c(C)cn2nc(N)nc12 | -3980% (active) |
| CCCn1c(=O)c2c(ncn2C)n(CCC)c1=O | -2.62% |
| C=C1C[C@@]23CC[C@H]4[C@@](C)(CCC[C@@]4(C)C(=O)OC4OC(CO)C(O)C(O)C4O)[C@@H]2CC[C@]1(OC1OC(CO)C(O)C(O)C1OC1OC(CO)C(O)C(O)C1O)C3 (stereo not given in full) | -7.5% |
| NCCS(=O)O | -4.01% |
| O=C(c1ccc2c(c1)OCCO2)N1CCCCC1 | -3.79% |
| CN1CCC2(CCN3CCc4c(oc5ccccc45)C3C2)N(C)C1=O (stereo not given) | -3.3% |
| COC1(C2=NCCN2)COc2ccccc2O1 (stereo not given) | -3.68% |
| CCC1(O)CC2CN(CCc3c([nH]c4ccccc34)[C@@](C(=O)OC)(c3cc4c(cc3OC)N(C)C3[C@]45CCN4CC=C[C@@](CC)([C@@H](OC(C)=O)[C@]3(O)C(=O)OC)[C@H]45)C2)C1 (stereo not given in full) | -13.4% |
| O=C(O)c1ccccc1Nc1cccc(OCc2ccc3ccccc3n2)c1 | -2.34% |
| CC1=C(C(=O)O)N2C(=O)[C@@H](NC(=O)C(N)C3=CCC=CC3)[C@H]2SC1 (stereo not given in full) | -22.8% |
| CC(=O)NCCc1c[nH]c2ccc(O)cc12 | -23.2% |
| CSC(=N)N | -3.96% |
| C#CCn1c(=O)c2c(ncn2C)n(C)c1=O | -2.26% |

| SMILES | activity, negative = inhibition |
| --- | --- |
| Cn1cc(C(F)(F)F)nc1-c1ccc(OCC(O)CNCCOc2ccc(O)c(C(N)=O)c2)cc1 (stereo not given) | -27.4% |
| CC1CNCCN1S(=O)(=O)c1cccc2cnccc12 (stereo not given) | -12.8% |
| O=C(O)/C=C/c1cnc[nH]1 | -28.2% |
| CC(N)=O | -7.02% |
| O=C(O)[C@H]1NCCC[C@H]1C(=O)O | -4.16% |
| CC(C)C[C@H](NC(=O)[C@H](O)[C@H](N)Cc1ccccc1)C(=O)O | -4.3% |
| COc1cc(C(O)C(=O)O)ccc1O (stereo not given) | -6.83% |
| OC[C@H]1NC[C@@H](O)[C@@H]1O | 1.64% |
| CCCn1c(=O)c2[nH]c(C3CCCC3)nc2n(CCC)c1=O | -5.16% |
| CCCCS(=N)(=O)CC[C@H](N)C(=O)O (stereo not given in full) | -2.9% |
| CCC(=O)N1CCN(C(=O)c2ccccc2)CC1 | 3.19% |
| O=c1onc2n1-c1cc(Br)ccc1OC2 | -6.75% |
| O=C(O)/C(=C/c1c(C(=O)O)[nH]c2cc(Cl)cc(Cl)c12)c1ccccc1 | -2.54% |
| NCCNS(=O)(=O)c1cccc2c(Cl)cccc12 | -9.52% |
| COc1ccc2c(c1)CCC1C2CC[C@@]2(C)C1CC[C@@H]2NCCCCCCN1C(=O)C=CC1=O (stereo not given in full) | -20.3% |
| O=S(=O)(c1cccc2c(Cl)cccc12)N1CCCNCC1 | 1.08% |
| NC1(C(=O)O)CCCCC1 | -8.23% |
| CC(C)(C)c1cc(/C=C(\C#N)C(N)=S)cc(C(C)(C)C)c1O | -26.1% |
| CCn1c(=O)[nH]c2cc(Cl)c(Cl)cc21 | -0.178% |
| Oc1ccc(Cn2cc[nH]c2=S)cc1 | -15.9% |
